# Most compounds without a hit are left out; they make up all but 6.1% or so of the library.
# D1 PAM: potentiators of human D1 dopamine receptor. P21728. HEK293 TREx D1 cells, calcium flux, dopamine EC20 potentiation. potentiation, % at 10 µM. 360,000 compounds, 0.036% hits; in the data active = potentiation above about 30%
# D1 ag: human D1 receptor agonism | P21728 | HEK293 T-REx D1 cells, calcium flux, agonist mode | activation, % at 2 µM | 360,000 compounds, 1% hits; in the data active = activation above about 30%
#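 Agonism was scored from calcium flux recorded over 180 s (1 read/s) after pintool compound addition, following a 10-cycle baseline. Cells were inducible force-coupled HEK293 TREx D1, plated overnight at 30 C and loaded with no-wash calcium dye.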
# D1 antagonist: antagonists of human D1 dopamine receptor; HEK293 TREx D1 cells, calcium flux, dopamine EC80; stronger effect = lower value; activity change, negative = inhibition, % at 10 µM; 360,000 compounds, 3.2% hits; P21728; in the data active = activity change below about -30%
#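 Using tetracycline-induced force-coupled D1 Hek293 cells and a calcium dye, signals were followed for 180 s after compound, then for 180 s after EC80 dopamine, to detect inhibitors.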
# D3 antag: D3 dopamine receptor (human) antagonism; D3R cells, DiscoveRx beta-arrestin luminescence, antagonist mode; stronger effect = lower value; P35462; 360,000 compounds, 2.5% hits; max response, negative = inhibition, %; AID 652054; in the data active = max response below about -50%; inconclusive = no clear call, values can overlap the other calls
# Target sequence (P35462 whole entry, looked up): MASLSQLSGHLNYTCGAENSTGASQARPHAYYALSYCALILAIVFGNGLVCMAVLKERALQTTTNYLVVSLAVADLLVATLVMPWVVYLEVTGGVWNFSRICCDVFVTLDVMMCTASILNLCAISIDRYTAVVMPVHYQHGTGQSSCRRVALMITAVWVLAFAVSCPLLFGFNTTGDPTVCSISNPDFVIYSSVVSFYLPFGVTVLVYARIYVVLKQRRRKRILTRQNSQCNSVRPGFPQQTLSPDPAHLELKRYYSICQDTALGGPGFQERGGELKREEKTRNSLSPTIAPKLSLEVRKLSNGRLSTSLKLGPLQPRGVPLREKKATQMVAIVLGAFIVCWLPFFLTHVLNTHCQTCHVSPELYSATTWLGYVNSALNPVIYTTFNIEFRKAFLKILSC
#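 Cells plated overnight at 1500 cells/well, then exposed to library compounds with dopamine controls for 90 minutes at 37 degrees C. DiscoveRx reagent added for 30–60 minutes at room temperature; luminescence read, quantitative HTS format.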
# DRD3 agonist: activates the human D3 dopamine receptor. D3R DiscoveRx beta-arrestin cells, luminescence, 90 min. max activation, %. 410,000 compounds, 0.58% hits. AID 652048; in the data active = max activation above about 30%
#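 Agonist mode: compounds and dopamine controls were applied to plated cells for 90 min at 37 degrees C after an overnight attachment at 1500 cells/well. Luminescent read-out followed 30 - 60 minutes at room temperature with DiscoveRx detection reagent.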
# Hits are given with their value; i = inactive; ? = inconclusive; nt = no result shown.
SMILES,D1 PAM,D1 ag,D1 antagonist,D3 antag,DRD3 agonist
C=C(c1ccccc1)c1ccccc1N,i,i,i,i,i
CC1CCCN(CC(O)COc2ccc(-c3ccccc3)cc2)C1 (centres undefined),i,42,i,?,i
C/C=C(/C)C(=O)O[C@@H]1[C@H](OC(=O)C=C(C)C)c2c(ccc3ccc(=O)oc23)OC1(C)C,i,i,i,i,i
O=[N+]([O-])c1ccc(OCCCCN2CCCCC2)cc1,i,i,i,-58,i
CC1(c2ccc(Cl)cc2)NC(=O)N(CC(=O)Nc2ccc(N3CCCCC3)cc2)C1=O (centres undefined),i,i,i,i,i
Cc1sc(-n2cccc2)c(C(C)NC(=O)Nc2cccc(C(F)(F)F)c2)c1C (centres undefined),i,i,i,nt,i
Cc1oc2c(cc(NS(=O)(=O)c3ccc(Br)cc3)c3ccccc32)c1C(=O)OCc1ccccc1,i,i,i,nt,i
CCOc1ccc(NC(=O)CCNS(=O)(=O)c2ccc3c(c2)CCCC(=O)N3)cc1,i,i,i,nt,i
O=C(O)c1ccccc1N/N=C/c1c(Sc2nnnn2-c2ccccc2)nc2ccccn2c1=O,i,i,-43.3,i,i
COP(=O)(OC)OC(c1ccc(Cl)cc1)P(=O)(OC)OC (centres undefined),nt,nt,nt,nt,84
CCC1=NN(C(=O)Cc2ccccc2)C(O)(c2ccncc2)C1 (centres undefined),i,i,-41,i,i
COc1ccc(-c2noc(N3CCN(c4cccc(Cl)c4)CC3)n2)cc1OC,i,i,i,nt,i
O=C1CC(c2nnc(Cc3ccc(F)cc3Cl)o2)CN1c1ccccc1 (centres undefined),i,i,i,nt,i
Cc1nc2c(OCc3cccc(Cl)c3)cccn2c1N(C)Cc1cccs1,nt,nt,nt,i,i
CCOC(=O)N1CCN(C(=O)c2ccc(CS(=O)Cc3ccc(C)cc3)o2)CC1 (centres undefined),i,i,i,i,i
COc1ccccc1N/C(N)=N/c1nc(C(F)(F)F)cc(=O)[nH]1,i,i,-57,i,i
CSc1nnc(NC(=O)c2nc(S(=O)(=O)Cc3cccc(C)c3)ncc2Cl)s1,i,i,i,-53.5,i
CC(CCc1ccccc1)NC(=O)c1cccc([N+](=O)[O-])c1 (centres undefined),i,i,i,i,i
CC(=O)c1ccc(NC(=O)c2ccc(-c3ccc(Cl)cc3)o2)cc1,i,i,i,nt,i
Cc1cc(Br)cn2c(Cc3ccccc3)c(-c3cccc(Cl)c3)nc12,nt,nt,nt,-60,i
CCOc1ccccc1N1CCN(Cc2ccc(OC)c(OC)c2)CC1,i,i,i,i,i
CC(C)(C)OC(=O)Cc1nnc(C(C(=O)OCc2ccccc2)c2ccccc2)o1 (centres undefined),i,i,i,nt,nt
COc1ccc(S(=O)(=O)N2CCN(Cc3ccc4c(c3)OCO4)CC2)cc1C,i,i,i,nt,i
CCOc1ccc(S(=O)(=O)NCCCN2CCCC2=O)cc1,i,i,i,i,i
c1ccc(COc2ccc(OCCN3CCCCC3)cc2)cc1,i,43,-31,i,i
SMILES,D1 PAM,D1 ag,D1 antagonist,D3 antag,DRD3 agonist
O=C(CSc1n[nH]c(-c2ccccc2Cl)n1)N1CCN(c2ccccc2F)CC1,i,i,i,nt,i
COc1ccc(NC(=O)c2oc3ccccc3c2NC(=O)COc2ccccc2OC)c(OC)c1,i,i,i,i,58
COc1ccc(OC)c(NC(=O)Nc2cccc(Cn3cccn3)c2)c1,i,i,-36,i,i
COc1ccc2nc(C)cc(Nc3ccc(C)cc3)c2c1,i,i,i,i,i
O=C1C2C3C=CC(C3)C2C(=O)N1Nc1ccc([N+](=O)[O-])cc1[N+](=O)[O-] (centres undefined),i,i,i,?,i
COc1ccc(C2(CNC(=O)CCC(=O)O)CCCC2)cc1OC,i,i,i,-51,i
CSc1ccccc1NC(=O)Nc1ccc(F)c(Cl)c1,i,i,-32,i,i
COC(=O)c1cn[nH]c1N,i,i,-30,i,i
CCN(C(=O)c1cc2c(s1)-c1ccccc1OC2)c1cc(OC)ccc1OC,i,i,i,-54,i
O=C1[C@@H]2[C@H](Cc3ccc(O)cc3)N[C@]3(C(=O)Nc4ccccc43)[C@@H]2C(=O)N1c1ccc(F)cc1,i,i,i,nt,nt
CC1Oc2ccccc2C=C1/C=N/NC(=O)c1ccccc1 (centres undefined),i,i,i,i,i
CC1(C)CC(=O)C(C(C#Cc2ccccc2)C2=C(O)CC(C)(C)CC2=O)=C(O)C1,i,i,i,i,i
O=C(CCCc1ccccn1)c1cccc2ccccc12,nt,nt,nt,i,i
CCc1nc2c(OCc3cccc(Cl)c3)cccn2c1N(C)C(=O)c1ccc(OC)cc1,nt,nt,nt,i,i
COc1ccc(SCCN2CC[C@@H](O)CCC2=O)cc1,i,i,-58,i,i
Cc1onc(-c2c(F)cccc2Cl)c1C(=O)NC(=S)Nc1c(C)n(C)n(-c2ccccc2)c1=O,i,i,-66.7,i,i
CCCCN(CC)C(=O)Cn1nc(Cc2ccncc2)c2ccccc2c1=O,i,i,i,i,i
CCn1c(SCC(=O)N2CCCCCC2)nc2ccccc2c1=O,i,i,i,i,i
CCOc1cc(CNc2ccc(N3CCOCC3)cc2)cc(Br)c1OCC,i,i,i,i,37
Cc1nc2c(cc1N)nc(C)n2Cc1ccccc1,i,i,i,-50.7,i
Oc1ccc(/C=C/c2ccc3cccc(O)c3n2)cc1Br,i,37,i,i,i
CC(C)c1ccc(NC(=O)CCCN2C(=O)NC(C)(C)C2=O)cc1,i,i,-53,i,i
COc1ccccc1Nc1nc(-c2sc(NC(=O)c3ccco3)nc2C)cs1,i,i,i,i,i
Cn1cnc(S(=O)(=O)N2CCCC(C(=O)NCc3ccccc3)C2)c1 (centres undefined),i,i,i,nt,i
COc1ccc(OCC(CO)N2CCN(c3ccccc3)CC2)cc1 (centres undefined),nt,nt,nt,?,36.7
SMILES,D1 PAM,D1 ag,D1 antagonist,D3 antag,DRD3 agonist
CC(=O)NN1C(=O)/C(=C/c2ccc(Br)o2)SC1=S,i,i,i,i,i
CC1=CC(c2ccccc2)n2nnnc2N1 (centres undefined),i,i,-35,i,i
Cc1cc(=O)[nH]c2nnc(SCc3ccccc3F)n12,i,i,nt,nt,i
COc1ccc(CCNC(=O)c2ccc(Cl)c(S(=O)(=O)N(C)c3ccccc3)c2)cc1,i,i,-30.8,i,i
COc1ccc(/C=N/NC(=O)c2ccc3c(c2)NC(=O)C(C)(C)O3)cc1OC,i,i,i,i,i
COc1cc(CNC2CCCC2)cc(Cl)c1OCc1ccccc1F,i,156.8,-57.6,i,i
COC(=O)c1ccc(NC(=O)CSc2ccc(-c3ccccn3)nn2)cc1,i,i,i,i,i
COc1ccc([C@@H]2COc3c(ccc4c3C=CC(C)(C)O4)C2)c(OC)c1,nt,nt,nt,i,33
